Reference: PubChem BioAssay AID686978 (National Center for Advancing Translational Sciences (NCATS), 2013)
Hit rate of the full screen: of about 420,000 compounds, about 64,000 (15%) were called active. Not shown: some 27% with an inconclusive outcome. The call rests on the fitted dose curve; in most records, active means well fitted inhibition curve with a large enough effect; inconclusive means small, poorly fitted or top-dose-only effect; inactive means flat fitted curve, though single readings scatter. The list is a sample of the results.

experiment: qHTS for Inhibitors of human tyrosyl-DNA phosphodiesterase 1 (TDP1): qHTS in cells in absence of CPT; conditions: DT40 Tdp1-/- hTDP1 cells, no CPT, ATP luminescence, 48 h; activity change, negative = growth inhibition: at 46.2 µM (top of the series); further: nearly all actives have a fitted effect of over 55% in size
Procedure, shortened: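 Chicken DT40 Tdp1-/- cells stably complemented with human TDP1 were seeded at 400 cells/well with DMSO in place of 20 nM camptothecin. After compound pinning, cells grew at least 48 hr at 37 °C; viability read by CellTiter-Glo luminescence.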
On the % scale 0 is the no-effect control and ±100 the full control effect; potency means the concentration at half of the fitted maximal effect.

SMILES	activity change, negative = growth inhibition	Potency
Cc1c(C(=O)Nc2ccccc2Cl)oc2ccc(S(=O)(=O)N3CCC4(CC3)OCCO4)cc12	-27.9% (inactive)	
O=C(NCc1cccc(Cl)c1)C1=CC=CN2CCS(=O)(=O)N=C12	26.7% (inactive)	
O=C(Nc1ccnn1C1CCN(Cc2cccc(OCCO)c2)CC1)C1CCCC1	0.788% (inactive)	
Cc1cc2cc3n(c2nn1)N=C(Cl)CC3		11.6 µM (active)
Cc1ccc(CCCOC(=O)C[N+]2(C)CCCCC2)cc1	-5.38% (inactive)	
COc1ccccc1N(CC(=O)N1CCCCC1)S(=O)(=O)c1ccccc1	-24.2% (inactive)	
CCCCNC(=O)C(C)N(CCN(C)C)C(=O)CCCN1C(=O)NC(c2ccc(Cl)cc2)C(C(=O)OCc2ccccc2)=C1C (stereo not given)		18.4 µM (active)
COc1ccc(C(=O)CCC(=O)Nc2ccc(Cl)cc2)cc1	20.7% (inactive)	
Cc1ccnc(NC(=O)C2CCN(S(=O)(=O)c3c(C)c(C)cc(C)c3C)CC2)c1	-18.4% (inactive)	
Cc1ccc(S(=O)(=O)N(Cc2nc(-c3ccc(Cl)cc3)no2)C2CCCCC2)cc1		16.4 µM (active)
CC(=O)c1cc(C#N)c(N2CCCCC2)nc1C	-19.2% (inactive)	
CCCn1c(N)c(C(=O)CSc2nnc3n2CCCCC3)c(=O)[nH]c1=O	6.82% (inactive)	
CN(c1ccccc1)S(=O)(=O)c1ccc(Cl)c(C(=O)NCCc2c[nH]c3ccccc23)c1		8.2 µM (active)
O=C(COC(=O)C1CC2C=CC1C2)Nc1ccccc1 (stereo not given)	-6.05% (inactive)	
Cc1cc(NC(=O)CN2C(=O)NC(C)(CCc3ccccc3)C2=O)no1 (stereo not given)	-5.45% (inactive)	
Cc1cc2oc3ccc(NCCC4CCCN4C)cc3c(=O)c2cc1C (stereo not given)		16.4 µM (active)
CCSc1nc(C)nc2c1oc1ccccc12	-20.5% (inactive)	
Cc1ccc2oc(=O)c3cnn(CC(=O)NCc4ccccc4Cl)c3c2c1	2.11% (inactive)	
COc1ccc(OC)c(NC(=O)c2ccc3c(c2)CCN3S(C)(=O)=O)c1	-24.1% (inactive)	
Cc1ccc(OC(=O)c2cncc(Br)c2)c(C)c1	-23.2% (inactive)	
COc1cc(OC)cc(C(=O)NC(C(=O)N2CCC2)C(C)C)c1 (stereo not given)	-6.14% (inactive)	
CCN1C(=O)CS/C1=N\c1nccs1	-2.04% (inactive)	
CC1=CC(=O)C=CC1(C)C(Cl)(Cl)Cl (stereo not given)	-24% (inactive)	
Cc1cccc(C)c1NC(=O)C(c1ccccc1)N1CC(=O)Nc2ccccc21 (stereo not given)	-13.2% (inactive)	
CC(CN1CCC(n2nccc2NC(=O)C2CCCC2)CC1)c1ccccc1 (stereo not given)	-3.11% (inactive)	
O=[N+]([O-])c1c(NCCO)cc(Sc2nc3ccccc3s2)c2nonc12		1.03 µM (active)
CCOC(=O)c1sc(NC(=O)COc2ncnc3ccccc23)c(C(=O)OCC)c1C	-28% (inactive)	
CC1CCN(C(=O)c2ccccc2NC(=O)Cc2ccccc2)CC1	9.05% (inactive)	
CCO[C@H]1OC(C(=O)N2CCCCCCC2)=C[C@@H](c2ccc(C(F)(F)F)cc2)[C@@H]1CCCO		20.6 µM (active)
CCCNC(=O)CCn1cc(-c2ccc(OC)cc2)nc1CCN	-11.7% (inactive)	
